In the library only some 0.39% were active in any assay of this set; here they are far more common.
TRPV1 agonist: HTS Assay for Compounds that Act as Agonists of the Vanilloid Receptor 1; Transient receptor potential cation channel subfamily V member 1 (Homo sapiens), Q8NER1; activation, % at 8.33 µM; AID 540275, 2011; TRPV1-expressing cells, Fluo-8 calcium influx, agonist mode; actives 0.19% (n = 320,000); in the data active means activation above about 80%; inconclusive means between about 30% and that limit; further: 0% is about no effect
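Fluo-8 calcium influx in TRPV1-expressing cells, kinetic read (ex 480/em 520 nm). Compound added and read 3 min for agonist activity, followed by capsaicin at EC20 final and 2 min further read for enhancement.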
TRPV1 potentiator: HTS Assay for Compounds that Act as Potentiators of the Vanilloid Receptor 1; Transient receptor potential cation channel subfamily V member 1 (Homo sapiens), Q8NER1; TRPV1-expressing cells, Fluo-8 calcium influx, capsaicin EC20 potentiation; potentiation, % at 8.33 µM; actives 0.02% (n = 320,000); AID 540277, 2011; in the data active means potentiation above about 80%; inconclusive means between about 30% and that limit; further: 0% is about no effect
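TRPV1-expressing cells were cultured overnight at 35.5C and loaded with Fluo-8 calcium dye for 40 to 90 min at room temperature. After a 10 s baseline, compound was added and calcium influx was read kinetically for 3 min (ex 480/em 520 nm).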
CBFb RUNX1 block: qHTS Assay for Compounds Blocking the Interaction Between CBF-beta and RUNX1 for the Treatment of Acute Myeloid Leukemia. Potency, µM (top dose mostly 59.8 µM), inactives show at the top dose activity, negative = inhibition, most hits filed as inhibitors. 230,000 tested, under 10 active. AlphaScreen CBFb-His/RUNX1-biotin binding, biochemical; further: % of control where 0% means no effect
Target sequence (Q01196 whole entry, looked up): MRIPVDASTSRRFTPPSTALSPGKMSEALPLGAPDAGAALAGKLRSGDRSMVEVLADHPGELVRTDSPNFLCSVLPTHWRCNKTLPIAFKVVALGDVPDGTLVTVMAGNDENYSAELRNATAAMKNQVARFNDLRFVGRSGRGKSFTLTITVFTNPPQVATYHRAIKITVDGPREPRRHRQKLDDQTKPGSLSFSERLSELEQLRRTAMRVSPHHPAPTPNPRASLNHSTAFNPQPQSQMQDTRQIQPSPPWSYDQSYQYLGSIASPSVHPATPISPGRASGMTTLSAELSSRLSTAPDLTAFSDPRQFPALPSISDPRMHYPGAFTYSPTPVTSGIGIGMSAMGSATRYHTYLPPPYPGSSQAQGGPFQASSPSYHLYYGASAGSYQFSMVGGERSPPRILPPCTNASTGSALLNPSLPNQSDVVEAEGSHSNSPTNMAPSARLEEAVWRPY
Target sequence (Q13951 whole entry, looked up): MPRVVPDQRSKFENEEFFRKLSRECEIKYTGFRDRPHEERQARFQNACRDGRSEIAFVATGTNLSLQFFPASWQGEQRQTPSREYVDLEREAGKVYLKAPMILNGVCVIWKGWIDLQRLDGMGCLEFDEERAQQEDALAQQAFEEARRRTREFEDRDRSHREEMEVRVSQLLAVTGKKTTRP
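Interaction loss through any mechanism counts as activity. Pre-formed complex of His-CBF-beta and biotin-RUNX1 (30 nM apiece) is incubated with compound 15 min, then with 50 ng nickel and 50 ng streptavidin beads for 90 min before AlphaScreen detection.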
Anesthetic bind: qHTS Assay for Identification of Novel General Anesthetics | Ferritin light chain (Equus caballus), P02791 | apoferritin/1-aminoanthracene competitive binding, fluorescence | Potency, µM (doses to about 77.5 µM), for inactives: at the top dose activity change, negative = displacement, usual class: inhibitors | actives 0.074% (n = 350,000) | AID 485281, 2010; further: potency means the concentration at half of the fitted maximal effect; on the % scale 0 is the no-effect control and ±100 the full control effect; nearly all actives have a fitted effect of over 20% in size
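Concentration-response curves derived by four-parameter Hill fitting of normalized fluorescence, where compounds displaced 1-AMA from 10 uM horse apoferritin following a brief 10 min room-temperature incubation; propofol titration acted as positive control.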
A-T KAP1 phos: qHTS Assay for Identifying a Potential Treatment of Ataxia-Telangiectasia. F2112 A-T fibroblasts, KAP-1 phosphorylation AlphaLISA; neocarzinostatin DNA damage 30 min before lysis. Potency, µM (highest dose often 57.5 µM), for the others: at the highest dose activation, actives largely listed as activators. actives 0.19% (n = 320,000); further: potency means the concentration at half of the fitted maximal effect; % of control where 0% means no effect; nearly all actives have a fitted effect of over 45% in size
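ATM-like activity read as KAP-1 phosphorylation via AlphaLISA donor/acceptor antibody pairs after lysis and 6 hr at 25C. Cells were ATM-null patient fibroblasts (F2112, hTERT), dosed 60 min, then exposed to the DSB inducer NCS for 30 min.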
* = called active by the depositor; u = inconclusive; x = no result given; [ ] = remark or other dose. Unless noted, the call rests on the fitted dose curve; in most records, active means well fitted curve in the direction sought with a large enough effect; inconclusive means small, poorly fitted or top-dose-only effect, or another doubt; inactive means no such curve, though single readings can be large; an effect the other way counts as inactive or inconclusive.

SMILES | TRPV1 agonist | TRPV1 potentiator | CBFb RUNX1 block | Anesthetic bind | A-T KAP1 phos
COc1ccc(-c2nnc3n2N=C(c2ccccc2OC)CS3)c(OC)c1 | x | x | 9% | -21% | x
COC(=O)[C@@H]1C[C@@]2(O)[C@@H](O)[C@@H](O)[C@@H](O)C[C@H]2N1Cc1ccc(Cl)cc1 | -2 | u | 4% | -5% | 40µM*
CC(C)(C)c1ccc(OCCCC(=O)N2CCOCC2)cc1 | 85* | -6 | 6% | -11% | -4%
CN(C)CCCN(CCCN(C)C)C(=S)Nc1ccc(S(=O)(=O)N2CCOCC2)cc1 | -3 | u | 1% | -3% | 18µM*
O=[N+]([O-])c1cc([N+](=O)[O-])c(Oc2c(F)ccc(F)c2F)cc1NN1CCCCC1 | 80* | 8 | x | -22% | -5%
COc1ccc2c(c1)O[C@@H](c1ccc3c(c1)OCO3)[C@H](OC(=O)N[C@H]1CCCc3ccccc31)C2=O | x | x | -9% | x | x
CC(=O)c1ccc(NC(=O)Nc2ccc(NS(=O)(=O)c3ccc(C)cc3)cc2)cc1 | -1 | 9 | 3% | u | -3%
O=C(NCc1ccncc1)c1ccc(Oc2ccccc2)cc1 | 91* | -21 | 4% | -11% | -4%
Cc1ccc(NC(=O)c2cnc3ccccc3n2)cc1C | 84* | -12 | 6% | -1% | 14%
COc1cc(N(C)C)cc(CN(C)CCc2ccc([N+](=O)[O-])cc2)c1O | x | x | x | -20% | x
CCS(=O)(=O)c1ccc2oc(SCC(=O)NC34CC5CC(CC(C5)C3)C4)nc2c1 | u | -13 | -8% | u | x
O=c1c(-c2ccc(O)cc2)coc2cc(O[C@@H]3O[C@H](CO)[C@@H](O)[C@H](O)[C@H]3O)cc(O)c12 | x | x | 6% | 2% | x
COc1ccc(-c2nc3n(c2C)Cc2ccccc2-3)cc1 | 2 | 16 | -1% | -15% | 22µM*
CCCN1CNC(=S)N(c2ccccc2OC)C1 | 3 | -1 | -2% | -6% | -2%
Cc1cc(C)c2c(c1)C1C=CCC1C(C(=O)O)N2 (stereo not drawn) | -4 | 19 | x | x | x
O=C(NC1CCCC1)O[C@@H]1C(=O)c2cc(Br)ccc2O[C@H]1c1ccc2c(c1)OCO2 | x | x | -3% | x | x
CCCc1ccc(-c2c(C)sc(N)c2C#N)cc1 | -5 | 8 | -2% | 35µM* | -16%
C[C@H](N)C(=O)N[C@@H](CO)C(=O)N[C@H](C(=O)N[C@H](C(=O)N[C@H](C(=O)N[C@@H](CC(N)=O)C(=O)N[C@@H](Cc1ccc(O)cc1)C(=O)N[C@H](C(=O)O)[C@@H](C)O)[C@@H](C)O)[C@@H](C)O)[C@@H](C)O | x | x | 3% | -15% | x
COc1ccc(-n2c(SC(C)C(=O)N3CCOCC3)nc3ccccc3c2=O)cc1 (stereo not drawn) | u | -10 | x | -3% | 4%
O=C(NCc1nc2ccccc2[nH]1)c1cccc(S(=O)(=O)N2CCOCC2)c1 | 5 | 30 | 1% | -1% | -2%
CC(=O)c1cc(-c2ccc(F)cc2)n(CCC(=O)Nc2cccnc2)c1C | 81* | -26 | 3% | 0% | -5%
CCCCCCC(=O)Nc1ccc(C(=O)N/N=C/c2cccnc2)cc1 | 86* | 13 | 2% | -6% | -1%
COc1c(C=O)c(=O)[nH]c2c(OC)cccc12 | x | x | 26% | x | x
COC(=O)NC(/C(C(=O)OC)=C(\C)NCc1ccccc1)c1ccc2ccccc2c1 (stereo not drawn) | x | x | 6%[13.1 µM] | 141%[15.3 µM] | x
CC1(COS(N)(=O)=O)CCCCC1 | 6 | -5 | x | 5.6µM* | 25%
Cc1nc2sc(C(N)=O)c(N)c2c2c1CCCC2 | -3 | -12 | 7% | 29% | 8.9µM*
CCCn1c(N2CCN(C(=O)Nc3ccc(Cl)cc3)CC2)nc2ccccc21 | 81* | 3 | 2% | -6% | 1%
COc1ccc(CCNC(=O)Nc2ccc(F)cc2F)cc1OC | -5 | 5 | x | -1% | 10µM*
CS[C@@H]1SC[C@H]2C(=O)N(C)C(C(C)C)C(=O)OC[C@@H](NC(=O)c3cnc4ccccc4n3)C(=O)N[C@@H](C)C(=O)N(C)[C@H]1C(=O)N(C)C(C(C)C)C(=O)OC[C@@H](NC(=O)c1cnc3ccccc3n1)C(=O)N[C@@H](C)C(=O)N2C (stereo partly drawn) | x | x | 9% | -3% | x

Compound activity as filed in PubChem.
